aSyn yeast rescue: alpha-synuclein toxicity suppression in yeast. S. cerevisiae alpha-synuclein toxicity rescue, BacTiter-Glo growth, 24 h. Potency, µM (highest dose often 46.1 µM), usual class: activators. actives 0.02% (n = 94,000). AID 1347070; active = well fitted activation curve with a large enough effect
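Growth restoration measured by BacTiter-Glo luminescence after 24 hr at 30 deg C; alpha-synuclein yeast, raffinose-pregrown to mid-log, were added at OD600=0.02 in galactose medium onto pinned compounds.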
A number is an active result; n = inactive. This excerpt belongs to a sample that is enriched for hits.

SMILES | aSyn yeast rescue
CCN(CC)C(=O)c1ccc(NC(=O)CCn2nc(-c3ccc(Cl)cc3)c3ccccc3c2=O)cc1 | n
O=C(Nc1ccc2c(c1)OCO2)c1cccn(Cc2ccccc2)c1=O | n
O=C1CN=C(c2ccccc2)c2cc(Cl)ccc2N1Cc1ccc(Cl)cc1 | n
Cc1cccc(CN2C(=O)CN=C(c3ccccc3)c3cc(Cl)ccc32)c1 | n
CCc1cccc(NC(=O)CN2C(=O)CN=C(c3ccccc3F)c3cc(Cl)ccc32)c1 | 20µM
